# Source: PubChem BioAssay (NCI)
# About 79,000 compounds went through this panel and 15% of them were active in at least one assay; those are over-represented in the sample as a whole. Values without a mark were called inactive. Activity calls are given as the source filed them. No stated cut-off is given here; in the data, active means growth inhibition above about 70%; inactive means the rest.
# Tests used:
# [1] = NCI Yeast Anticancer Drug Screen. Data for the rad52 strain (AID 147);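 further: 0% = growth of vehicle-treated control cultures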; conditions: S. cerevisiae rad52 mutant growth inhibition, stronger effect = higher value
# How it was run: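 Screen used a yeast mutant impaired in DNA repair. After compound exposure, growth was measured. Values reflect inhibition compared with vehicle-treated cells.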
# [2] = NCI Yeast Anticancer Drug Screen. Data for the rad50EPP+ strain (AID 151);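 further: 0% = growth of vehicle-treated control cultures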; conditions: S. cerevisiae rad50 mutant strain, stronger effect = higher value
# How it was run: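 Exposing the rad50EPP+ strain to each compound, growth was compared with vehicle-only cultures to give inhibition.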
# [3] = NCI Yeast Anticancer Drug Screen. Data for the mgt1 strain (AID 153); conditions: S. cerevisiae mgt1 mutant growth inhibition, stronger effect = higher value
# How it was run: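 Genetically defined yeast (mgt1) treated with compound; inhibition of growth expressed against vehicle-treated controls.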
# [4] = NCI Yeast Anticancer Drug Screen. Data for the rad50 strain (AID 155);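 further: 0% = growth of vehicle-only cultures of the same strain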; conditions: S. cerevisiae rad50 strain growth inhibition, stronger effect = higher value
# How it was run: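 Readout: growth inhibition relative to vehicle-treated cultures. Compound exposure was carried out in a genetically defined yeast strain deficient in DNA damage repair.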
# [5] = NCI Yeast Anticancer Drug Screen. Data for the mec2-1 strain (AID 157); conditions: S. cerevisiae mec2-1 strain, stronger effect = higher value
# How it was run: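 Readout is yeast growth inhibition, normalised to vehicle-treated controls, in the mec2-1 strain exposed to compound.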
# [6] = NCI Yeast Anticancer Drug Screen. Data for the sgs1 mgt1 strain (AID 161);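 further: 0% = growth of cultures given vehicle only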; conditions: S. cerevisiae sgs1 mgt1 strain, stronger effect = higher value
# How it was run: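 This yeast growth screen uses a strain with defined DNA-repair lesions; compound-treated growth is compared with vehicle-treated growth.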
# [7] = NCI Yeast Anticancer Drug Screen. Data for the cln2 rad14 strain (AID 165);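 further: 0% = growth equal to vehicle treated cultures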; conditions: S. cerevisiae cln2 rad14 strain, stronger effect = higher value
# How it was run: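 Relative to vehicle controls, growth inhibition of compound-treated cln2 rad14 yeast was recorded.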
# [8] = NCI Yeast Anticancer Drug Screen. Data for the bub3 strain (AID 167); conditions: S. cerevisiae bub3 mutant strain, stronger effect = higher value
# How it was run: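 Readout: yeast growth inhibition, expressed relative to vehicle-only wells. The test organism is a mutant strain from a panel with lesions in DNA repair or checkpoint genes.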
# [9] = NCI Yeast Anticancer Drug Screen. Data for the wt2 strain (AID 169);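 further: 0% = growth of vehicle-treated yeast cultures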; conditions: S. cerevisiae wt2 strain growth inhibition, stronger effect = higher value
# How it was run: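 Values express reduction in yeast growth under compound treatment, referenced to vehicle-treated cells.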
# [10] = NCI Yeast Anticancer Drug Screen. Data for the mlh1 strain (AID 171);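 further: 0% = growth of vehicle-treated control cultures of the same strain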; conditions: S. cerevisiae mlh1 strain growth inhibition, stronger effect = higher value
# How it was run: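 Steps: expose the defined-mutant yeast strain to compound; expose a parallel culture to vehicle; measure growth; express compound effect as inhibition relative to the vehicle culture.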
# [11] = NCI Yeast Anticancer Drug Screen. Data for the sgs1 strain (AID 173);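 further: 0% = growth of vehicle-only control cultures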; conditions: S. cerevisiae sgs1 mutant, stronger effect = higher value
# How it was run: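 Treat defined-mutant yeast with compound; measure growth; calculate inhibition relative to vehicle-treated cells.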
# [12] = NCI Yeast Anticancer Drug Screen. Data for the mlh1 rad18 strain (AID 175); conditions: S. cerevisiae mlh1 rad18 strain growth inhibition, stronger effect = higher value
# How it was run: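 Test agents were incubated with a yeast strain of defined genotype (DNA damage repair defect). Inhibition of growth was derived by comparison with vehicle-exposed cultures.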
# [13] = NCI Yeast Anticancer Drug Screen. Data for the rad18 strain (AID 177); conditions: S. cerevisiae rad18 mutant growth inhibition, stronger effect = higher value
# How it was run: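 A genetically defined yeast mutant impaired in DNA damage repair was treated with test compounds, then its growth was measured against cultures receiving vehicle alone.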
# [14] = at 5.0 µM (retest, dose inferred, filed as 0.5)
# [15] = at 50.0 µM (retest, dose inferred, filed as 5.0)
smiles,measurement,setting,value
Cc1ccc(S/C(=C\C(=O)O)c2ccccc2)cc1,growth inhibition,[1]; at 1.2 µM,2%
same,growth inhibition,[1]; at 3.7 µM,7%
same,growth inhibition,[1]; at 11.0 µM,12%
same,growth inhibition,[1]; at 33.0 µM,28%
same,growth inhibition,[1]; at 100.0 µM,46%
same,growth inhibition,[2]; at 1.2 µM,-6%
same,growth inhibition,[2]; at 3.7 µM,2%
same,growth inhibition,[2]; at 11.0 µM,15%
same,growth inhibition,[2]; at 33.0 µM,25%
same,growth inhibition,[2]; at 100.0 µM,52%
same,growth inhibition,[3]; at 1.2 µM,-4%
same,growth inhibition,[3]; at 3.7 µM,-5%
same,growth inhibition,[3]; at 11.0 µM,-3%
same,growth inhibition,[3]; at 33.0 µM,4%
same,growth inhibition,[3]; at 100.0 µM,32%
same,growth inhibition,[4]; at 1.2 µM,2%
same,growth inhibition,[4]; at 3.7 µM,4%
same,growth inhibition,[4]; [14],-16%
same,growth inhibition,[4]; at 11.0 µM,13%
same,growth inhibition,[4]; at 33.0 µM,30%
same,growth inhibition,[4]; [15],47%
same,growth inhibition,[4]; at 50.0 µM,41.9%
same,growth inhibition,[4]; at 100.0 µM,52%
same,growth inhibition,[5]; at 1.2 µM,-6%
same,growth inhibition,[5]; at 3.7 µM,-3%
same,growth inhibition,[5]; [14],-15%
same,growth inhibition,[5]; at 11.0 µM,-4%
same,growth inhibition,[5]; at 33.0 µM,8%
same,growth inhibition,[5]; [15],-1%
same,growth inhibition,[5]; at 50.0 µM,28.9%
same,growth inhibition,[5]; at 100.0 µM,25%
same,growth inhibition,[6]; [14],-12%
same,growth inhibition,[6]; [15],52%
same,growth inhibition,[6]; at 50.0 µM,64.8%
same,growth inhibition,[7]; [14],-6%
same,growth inhibition,[7]; [15],29%
same,growth inhibition,[7]; at 50.0 µM,47.5%
same,growth inhibition,[8]; at 1.2 µM,-4%
same,growth inhibition,[8]; at 3.7 µM,-4%
same,growth inhibition,[8]; [14],-2%
same,growth inhibition,[8]; at 11.0 µM,-4%
same,growth inhibition,[8]; at 33.0 µM,6%
same,growth inhibition,[8]; [15],66%
same,growth inhibition,[8]; at 50.0 µM,39.5%
same,growth inhibition,[8]; at 100.0 µM,19%
same,growth inhibition,[9]; at 1.2 µM,-10%
same,growth inhibition,[9]; at 3.7 µM,-11%
same,growth inhibition,[9]; at 11.0 µM,-7%
same,growth inhibition,[9]; at 33.0 µM,-3%
same,growth inhibition,[9]; at 100.0 µM,11%
same,growth inhibition,[10]; at 1.2 µM,-6%
same,growth inhibition,[10]; at 3.7 µM,0%
same,growth inhibition,[10]; at 11.0 µM,6%
same,growth inhibition,[10]; at 33.0 µM,20%
same,growth inhibition,[10]; at 100.0 µM,38%
same,growth inhibition,[11]; at 1.2 µM,4%
same,growth inhibition,[11]; at 3.7 µM,-4%
same,growth inhibition,[11]; at 11.0 µM,12%
same,growth inhibition,[11]; at 33.0 µM,25%
same,growth inhibition,[11]; at 100.0 µM,50%
same,growth inhibition,[12]; [14],-29%
same,growth inhibition,[12]; [15],72% (active)
same,growth inhibition,[12]; at 50.0 µM,38%
same,growth inhibition,[13]; at 1.2 µM,-4%
same,growth inhibition,[13]; at 3.7 µM,4%
same,growth inhibition,[13]; at 11.0 µM,7%
same,growth inhibition,[13]; at 33.0 µM,20%
same,growth inhibition,[13]; at 100.0 µM,50%
